Rows were chosen to be rich in hits. Some 4.7% of all compounds tested hit in one or more screens of this group.
PABP polyA inh: PABP poly(A) RNA binding inhibitors, primary screen, biochemical, fluorescence polarization, uHTS | inhibition, % at 35 µM | Polyadenylate-binding protein 1 (Homo sapiens), P11940 | 290,000 compounds, 1% hits;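 further: calls also rest on retests at 20 µM and on dose response follow-up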
UBC9 SUMO inh: inhibitors of in vitro SUMOylation cascade, primary screen, biochemical, HTRF, uHTS. AID 2006, 2009. SUMO-conjugating enzyme UBC9 (Homo sapiens), P63279. HTRF SUMOylation assay, SAE1/SAE2 + UBC9. inhibition, % at 35 µM. 290,000 compounds, 0.36% hits; in the data active means inhibition above about 50%, passing the limit was not always enough
Target sequence (P63279 whole entry, looked up): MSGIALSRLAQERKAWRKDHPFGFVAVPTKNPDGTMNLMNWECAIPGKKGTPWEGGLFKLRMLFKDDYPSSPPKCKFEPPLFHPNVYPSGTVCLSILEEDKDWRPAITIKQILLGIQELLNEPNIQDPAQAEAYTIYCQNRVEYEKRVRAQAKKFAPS
ALR inh: inhibitors of human ALR sulfhydryl oxidase, primary screen, biochemical, H2O2 detection, HRP-luminol luminescence, single point; inhibition, % (test concentration not listed); purified ALR, DTT oxidation; 290,000 compounds, 3.8% hits; FAD-linked sulfhydryl oxidase ALR (Homo sapiens), P55789;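 active means mean replicate inhibition above about 79%, with every replicate also reaching it, limit read from the data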
Target sequence (P55789 whole entry, looked up): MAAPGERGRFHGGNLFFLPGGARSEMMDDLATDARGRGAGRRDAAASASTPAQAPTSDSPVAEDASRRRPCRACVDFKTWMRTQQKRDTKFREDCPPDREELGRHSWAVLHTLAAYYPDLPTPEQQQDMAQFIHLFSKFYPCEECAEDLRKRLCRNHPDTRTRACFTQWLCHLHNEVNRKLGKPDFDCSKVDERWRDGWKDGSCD
eIF4H inh: human eIF4H binding inhibitors, primary screen, translation initiation inhibitor project, biochemical, uHTS, fluorescence polarization. Eukaryotic translation initiation factor 4H (Homo sapiens), Q15056. inhibition, % at 35 µM. 290,000 compounds, 0.94% hits. eIF4H fluorescence polarization binding assay;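 further: calls also rest on retests at 20 µM and on dose response follow-up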
PABP1 MLLE inh: inhibitors of PABP1 MLLE–PAM2 peptide binding, primary screen, biochemical, fluorescence polarization, FITC-PAM2, GST-MLLE; Polyadenylate-binding protein 1 (Homo sapiens), P11940; inhibition, % at 20 µM; 360,000 compounds, 0.36% hits; in the data active means inhibition above about 35%, passing the limit was not always enough
Efflux pump inh: inhibitors of Candida efflux pumps in yeast, primary screen, S. cerevisiae, Nile Red, multiplex; S. cerevisiae Candida pump triplex; inhibition, % at 10 µM; 330,000 compounds, 0.44% hits; AID 485275, 2010;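 active means plate passing quality check with inhibition over a set limit, or well fluorescence over plate mean plus 4 SD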;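 further: Nile Red retained in pooled yeast measured as flow cytometry median fluorescence; higher means more Nile Red kept so more efflux inhibition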
Numbers stand for hits; 0 = inactive; ? = inconclusive; - = not tested or not shown; + = active, no number. Unless noted, how the calls were made is not given here.

SMILES	PABP polyA inh	UBC9 SUMO inh	ALR inh	eIF4H inh	PABP1 MLLE inh	Efflux pump inh
CSc1ncc(Cl)c(C(=O)Nc2cccc(C)c2)n1	0	0	0	0	0	0
Nc1nc(SCC(=O)N2CCN(c3ccccc3)CC2)n[nH]1	0	0	0	0	0	0
Nc1ncc(Br)cc1S(=O)(=O)NCCC(=O)N1CCN(c2ccccc2)CC1	-	-	96	-	0	0
O=c1[nH]c(=S)[nH]c2c1C(c1ccc(Br)cc1)c1c([nH]c(=S)[nH]c1=O)O2	93	80	-	83	0	0
O=C(NC1(C(F)(F)F)N=C2SCCN2C1=O)c1ccccc1 (stereo unspecified)	0	0	0	0	0	0
[O-]c1c[n+](-c2ccc(-[n+]3cc([O-])on3)cc2)no1	0	0	98.1	0	0	0
NC(=O)c1ccsc1NC(=O)COC(=O)C1CCCN1C(=O)c1cccs1 (stereo unspecified)	0	0	97	0	-	0
CC(C)CN(C(=O)CCCOc1ccc(Cl)cc1Cl)c1c(N)n(Cc2ccccc2)c(=O)[nH]c1=O	-	-	0	-	0	0
Cc1ccsc1-c1n[nH]c(=S)n1CC(C)C	0	0	94.1	0	0	0
Cc1ccc(CNS(=O)(=O)/C=C/c2ccc3c(c2)OCO3)cc1	0	0	0	0	0	0
CC[C@]1(C(=O)OC)[C@H]2C(=O)N(C)C(=O)[C@H]2[C@H]2CN=C(SCc3ccc(OC)cc3)N21	-	-	-	-	0	0
Nc1c(C(=O)N2CCCCCC2)oc2ccccc12	0	0	0	0	0	0
COc1ccc(/C=C(/C(=O)c2ccc(Cl)cc2Cl)n2cncn2)cc1	0	0	95	0	0	0
Oc1ccc(Br)cc1CN1CCCCCCC1	0	0	98.8	0	0	0
Cc1ccccc1S(=O)(=O)NNC(=O)C(=O)NNc1ccccn1	0	0	99	0	0	0
CCCc1cc(SCC(=O)Nc2c(C)n(C)n(-c3ccccc3)c2=O)n2c(nc3ccccc32)c1C#N	0	0	98	0	-	0
CCc1sc(C(=O)N(CCOC)c2c(N)n(Cc3ccccc3)c(=O)[nH]c2=O)cc1C	-	-	-	-	0	-
COc1ccc(C(=O)Nc2ccccc2N2CCOCC2)cc1S(=O)(=O)N1CCCC1	-	-	0	-	0	0
COC(=O)c1sc(-c2ccc(C(C)(C)C)cc2)cc1NC(=O)CSCC(=O)O	0	0	98	0	0	0
OC(c1ccc(Cl)cc1)c1nccc2ccccc12 (stereo unspecified)	0	0	-	0	0	0
CCN1CCN(CC(O)COCC2COc3ccccc3O2)CC1 (stereo unspecified)	0	0	0	0	0	0
CCCCn1c(N)c(N(CCC(C)C)C(=O)c2cc(-c3ccco3)nc3ccccc23)c(=O)[nH]c1=O	20	0	0	60	0	0
O=C(Nc1nc(-c2ccccc2)ns1)c1cccs1	0	0	87.8	0	0	0
Cc1cc(NS(=O)(=O)c2ccc(NC(=O)CSc3nc4ncccc4[nH]3)cc2)nc(C)n1	0	0	99	0	0	0
O=C(CSc1c[nH]c2ccccc12)NCc1ccc2c(c1)OCO2	0	0	98.3	0	0	0
SMILES	PABP polyA inh	UBC9 SUMO inh	ALR inh	eIF4H inh	PABP1 MLLE inh	Efflux pump inh
COC1=CC(=NCl)C=CC1=NCl	-	-	-	-	41.5	-
C/C(=N\O)C(C)(C)Nc1cccc(Br)c1	0	0	0	0	0	0
COC(=O)Cn1c(=NC(=O)c2ccc([N+](=O)[O-])s2)sc2cc(Br)ccc21	0	0	98.0	0	-	0
O=C(O)c1cccc(-n2cccc2C=C2C(=O)c3ccccc3C2=O)c1	0	0	0	0	0	0
COC(=O)CCCC(=O)NCC1(N(C)Cc2ccccc2)Cc2ccccc2C1	0	0	0	0	0	0
COCCn1c(SCC(=O)Nc2cc(C)on2)nc2c(c1=O)SC(C)C2 (stereo unspecified)	0	0	-	0	0	0
N#Cc1ccccc1Cn1c(=O)n(Cc2ccc(C(=O)NCc3ccco3)cc2)c(=O)c2sccc21	0	0	94.1	0	0	0
O=C(Nc1cccc2nsnc12)c1ccc(-c2cccc(Cl)c2)o1	0	60	0	0	0	0
Cc1ccc2c(c1)c1c(n2C)-c2[nH]ncc2CC1	0	0	94	0	0	0
COc1ccc(NC(=O)CSc2n[nH]c(=O)n2C2CC2)cc1Cl	-	-	-	-	0	-
CCCCNc1nnc(SCC(=O)c2c(N)n(C3CC3)c(=O)[nH]c2=O)s1	-	-	0	-	0	0
O=C(CSc1nc2ccccc2c(=O)n1CC1CCCO1)Nc1ccc(F)cc1 (stereo unspecified)	0	0	-	0	0	0
COc1ccc2c(-c3ccccc3)cc(SCC(=O)NC(N)=O)nc2c1	0	0	0	0	0	0
Clc1cccc(CSc2ccc(-c3ccco3)nn2)c1	0	0	98	0	0	0
CCOc1ccc(S(=O)(=O)NCCC(=O)N2CCN(c3ccccc3O)CC2)cc1	-	-	98	-	0	0
CCNC(=O)C1CCCc2c1[nH]c1ccc(Cl)cc21 (stereo unspecified)	0	0	0	0	0	0
COc1ccc(CCN2CCCC(CN(C)Cc3cc(Cl)c(O)c(OC)c3)C2)cc1 (stereo unspecified)	0	0	0	0	0	0
CCOc1ccc(NC(=S)NC(=O)/C=C/c2ccc(C)cc2)c([N+](=O)[O-])c1	0	0	0	0	0	0
O=C(CCCSc1ccccc1)Nc1nc(-c2ccco2)c(-c2ccco2)s1	0	78.8	0	96.2	0	0
CCCCN(C)CCCNC(=O)CN1C(=O)COc2ccc(S(=O)(=O)N3CCOCC3)cc21	0	0	0	0	0	0
COc1ccc(/C=C2/NC(=O)N(Cc3ccccc3F)C2=O)cc1OC	76	0	0	?	0	0
O=C1CCc2cc(S(=O)(=O)N3CCC(C(=O)Nc4nccs4)CC3)ccc2N1	0	0	0	0	0	0
COC(=O)CSC1=C(C#N)C(c2ccc3c(c2)OCO3)C2=C(CCCC2=O)N1 (stereo unspecified)	0	0	98.9	0	0	0
CSc1nc(N)cc(=O)[nH]1	+	0	-	0	0	0
Cc1ccc(NC(=O)CSC2=C(C#N)C(c3ccco3)CC(=O)N2)cc1 (stereo unspecified)	0	0	99	0	0	0
CCOc1ccc(NC(=O)CSc2nc3ccsc3c(=O)n2Cc2ccc(C(=O)O)cc2)cc1	-	-	-	-	0	-
O=C(CSc1nnc(CNC(=O)c2ccccc2F)o1)Nc1ccc2c(c1)OCO2	0	0	98.9	0	0	0
CCCCNC(=O)C1(C)CCN1C(=O)c1cc(-c2cccs2)oc1C (stereo unspecified)	-	-	-	-	0	-

Source: PubChem (several laboratories)
